Reference: the supplement of paper PMC6522484
± gives the standard deviation of the averaged measurements.

Tests used:
[1] = test system: DLD1; experiment: cell viability (CellTiter-Glo) relative to plate median (fraction of plate median); higher = more viable cells; settings: 5 µM; treatment time 24 h; reporter: 7TFP
Method in brief: (§1)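 Two independent replicates were averaged for each reported value. Library compounds were applied at a final 5 µM for 24 h to colorectal cancer cell lines stably expressing lentiviral TCF/Wnt firefly luciferase reporters. Firefly luciferase or CellTiterGlo luminescence from each well was normalised to the plate median.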

[2] = test system: HCT116; experiment: as above; settings: 5 µM; treatment time 24 h; reporter: TCF4/Wnt
Method in brief: as §1

[3] = test system: SW480; experiment: as above; settings: 5 µM; treatment time 24 h; reporter: 7TFP
Method in brief: as §1

[4] = test system: DLD1; experiment: TCF/Wnt firefly luciferase reporter signal relative to plate median (fraction of plate median); higher = higher Wnt reporter signal; settings: 5 µM; treatment time 24 h; reporter: 7TFP
Method in brief: as §1

[5] = test system: SW480; experiment: as above; settings: 5 µM; treatment time 24 h; reporter: 7TFP
Method in brief: as §1

Row | SMILES | cell viability [1] | cell viability [2] | cell viability [3] | TCF/Wnt firefly luciferase reporter signal [4] | TCF/Wnt firefly luciferase reporter signal [5]
1 | CCC1(C)CC(=O)NC1=O (stereo not given) | 0.932 ± 0.018 | 1.09 ± 0.021 | 1 ± 0.022 | 1.15 ± 0.11 | 0.865 ± 0.0092
2 | CCS(=O)(=O)CCn1c([N+](=O)[O-])cnc1C | 0.965 ± 0.019 | 0.975 ± 0.014 | 1.01 ± 0.032 | 0.869 ± 0.0028 | 0.862 ± 0.059
3 | CC(C)Cn1c(=O)n(C)c(=O)c2nc[nH]c21 | 0.956 ± 0.048 | 1.04 ± 0.05 | 0.9585 ± 0.0092 | 0.972 ± 0.054 | 0.987 ± 0.018
4 | CC(=O)O[C@@H]1C[C@H]2C(C)(C)[C@@H](O)CC[C@]2(C)[C@H]2CC[C@@]3(C)[C@H](c4ccoc4)OC(=O)[C@H]4O[C@]43[C@@]21C [beta-DIHYDROGEDUNOL] | 0.978 ± 0.028 | 1.08 ± 0.078 | 0.984 ± 0.021 | 1.02 ± 0.035 | 1.12 ± 0.085
5 | CCCC(=O)Nc1ncnc2c1ncn2[C@@H]1O[C@@H]2COP(=O)(O)O[C@H]2[C@H]1OC(=O)CCC | 0.945 ± 0.055 | 0.957 ± 0.026 | 0.987 ± 0.0071 | 1.11 ± 0.17 | 1.09 ± 0.014
6 | CC(=O)Nc1ccc(S(=O)(=O)c2ccc(NC(C)=O)cc2)cc1 | 0.966 ± 0.1 | 0.94 ± 0.012 | 0.931 ± 0.012 | 1.09 ± 0.035 | 1.05 ± 0.042
7 | CCCCS(=N)(=O)CCC(N)C(=O)O (stereo not given) | 1.04 ± 0.021 | 0.948 ± 0.22 | 1.08 ± 0.014 | 1.05 ± 0.028 | 1.03 ± 0.11
8 | COC(=O)C[C@H]1C(C)(C)[C@@H](O)[C@@H]2CC3=C4C=C(OC)O[C@@H](c5ccoc5)[C@]4(C)CCC3[C@@]1(C)C2=O (stereo partly drawn) [3-DEOXO-3beta-HYDROXYMEXICANOLIDE 16-ENOL ETHER] | 0.931 ± 0.11 | 0.91 ± 0.036 | 0.919 ± 0.018 | 0.946 ± 0.07 | 0.921 ± 0.064
9 | Nc1ncnc2c1ncn2[C@@H]1O[C@H](CO)[C@@H](O)[C@H]1O | 1.06 ± 0.014 | 1.06 ± 0.09 | 1.04 ± 0.035 | 1.07 ± 0.17 | 1.15 ± 0.028
10 | Cc1nc2ccccn2c(=O)c1CCN1CCC(C(=O)c2ccc(F)cc2)CC1 | 0.911 ± 0.15 | 1.03 ± 0.099 | 1.04 ± 0.057 | 1.01 ± 0.037 | 0.947 ± 0.017
11 | NS(=O)(=O)c1cc2c(cc1Cl)N=C(CSCc1ccccc1)NS2(=O)=O | 0.974 ± 0.079 | 1.08 ± 0.014 | 0.974 ± 0.066 | 0.861 ± 0.04 | 1.03 ± 0.042
12 | CC1(C)[C@@H](O[C@H]2O[C@H](C(=O)O)[C@@H](O)[C@H](O)[C@H]2O[C@@H]2O[C@H](C(=O)O)[C@@H](O)[C@H](O)[C@H]2O)CC[C@]2(C)[C@H]3C(=O)C=C4[C@@H]5C[C@@](C)(C(=O)O)CC[C@]5(C)CC[C@@]4(C)[C@]3(C)CC[C@@H]12 | 1.04 ± 0.042 | 1.14 | 1.02 ± 0.03 | 1.22 ± 0.13 | 1.16 ± 0.092
13 | CC(C)(C)NC[C@H](O)c1ccc(O)c(CO)c1 | 1.01 ± 0.13 | 0.93 ± 0.061 | 0.972 ± 0.069 | 1.02 | 1.07 ± 0.092
14 | CC1(C)Oc2ccc3ccc(=O)oc3c2CC1O (stereo not given) | 0.993 ± 0.011 | 1.01 ± 0.042 | 1.07 ± 0.021 | 0.996 ± 0.19 | 0.791 ± 0.089
15 | O=C1CC[C@]23/C=C/C(=O)NCCCCNCCCNC(=O)/C=C/c4ccc(c2c4)O[C@@H]3C1 | 1.03 ± 0.014 | 1.06 ± 0.057 | 1.01 ± 0.024 | 1.01 ± 0.056 | 1.04 ± 0.042
16 | CC(C)[N+](C)(CCOC(=O)C1c2ccccc2Oc2ccccc21)C(C)C | 0.979 ± 0.021 | 1.01 ± 0.14 | 0.984 ± 0.017 | 1.06 ± 0.1 | 1.04 ± 0.06
17 | O=c1cc(CO)occ1O | 1.02 ± 0.057 | 1.13 ± 0.099 | 0.932 ± 0.011 | 0.952 ± 0.069 | 1.04 ± 0.083
18 | COC(=O)c1c(C)c2c(c(C)c1O)OC(=O)c1c(C)c(Cl)c(O)c(Cl)c1O2 | 0.994 ± 0.037 | 0.865 ± 0.016 | 0.9555 ± 0.0078 | 0.895 ± 0.083 | 0.933 ± 0.057
19 | C[N+](C)(C)CCOP(=O)(O)OP(=O)([O-])OC[C@H]1O[C@@H](n2ccc(N)nc2=O)[C@H](O)[C@@H]1O | 0.923 ± 0.1 | 0.942 ± 0.016 | 1.01 ± 0.017 | 1.01 ± 0.096 | 1.04 ± 0.028
20 | CO/N=C(\C(=O)N[C@@H]1C(=O)N2C(C(=O)O)=C(COC(C)=O)CS[C@H]12)c1csc(N)n1 | 1.03 ± 0.035 | 1.07 | 0.969 ± 0.031 | 1.01 ± 0.11 | 0.856 ± 0.074
21 | O=C(/C=C/c1ccc(O)c(O)c1)O[C@@H]1C[C@](O)(C(=O)O)C[C@@H](O)[C@H]1O | 0.9805 ± 0.0064 | 0.95 ± 0.071 | 0.9255 ± 0.0092 | 0.931 ± 0.096 | 0.9705 ± 0.0064
22 | CN1[C@@H](CC(=O)c2ccccc2)CCC[C@H]1C[C@H](O)c1ccccc1 | 1.1 ± 0.13 | 0.987 ± 0.061 | 1.05 ± 0.021 | 0.998 ± 0.032 | 1.04 ± 0.098
23 | C=CCSCC(N)C(=O)O (stereo not given) | 1.015 ± 0.0071 | 0.976 ± 0.15 | 1.01 ± 0.05 | 0.923 ± 0.027 | 0.923 ± 0.02
24 | Nc1ccc(S(=O)(=O)Nc2nccs2)cc1 | 1.01 ± 0.031 | 0.911 ± 0.028 | 1.065 ± 0.0071 | 0.999 ± 0.072 | 1.055 ± 0.0071
25 | CCCCCCCCNC(C)C(O)c1ccc(SC(C)C)cc1 (stereo not given) | 0.978 ± 0.021 | 1.05 ± 0.042 | 1.02 ± 0.03 | 1.08 ± 0.099 | 1.09 ± 0.085
26 | COc1ccc(C(C)=O)c(O)c1 | 1 ± 0.037 | 1.04 ± 0.09 | 1.05 ± 0.014 | 1.06 ± 0.071 | 1.03 ± 0.068
27 | CC(=O)c1c2c(c(C)n1-c1ccccc1C(=O)O)C(=O)c1c(O)cccc1C2=O [Bhimamycin D] | 1.02 ± 0.048 | 0.863 ± 0.025 | 0.969 ± 0.072 | 1.05 ± 0.11 | 1.08 ± 0.042
28 | CN[C@@H]1[C@@H](O[C@H]2O[C@H](CO)[C@@H](N)[C@H](O)[C@H]2O)OC2C[C@@H](N)[C@@H](O[C@H]3[C@H](O)[C@@H](O)[C@H](N)C[C@@H]3N)OC2[C@@H]1O (stereo not given in full) | 0.893 ± 0.0028 | 0.952 ± 0.03 | 0.965 ± 0.037 | 1.08 ± 0.028 | 0.88 ± 0.11
29 | CC(C)[N+]1(C)[C@@H]2CC[C@H]1C[C@@H](OC(=O)C(CO)c1ccccc1)C2 (stereo not given in full) | 1.02 ± 0.13 | 0.989 ± 0.16 | 0.953 ± 0.065 | 1 ± 0.013 | 0.935 ± 0.076
